Measured values as given in PubChem BioAssay (NCATS).
Results filed as inconclusive are left out. A number with no mark means an inactive call. The source made the active and inactive calls. Calls come from the whole dose curve; as a rule, active = well fitted inhibition curve with a large enough effect; inconclusive = small, poorly fitted or top-dose-only effect; inactive = no such curve, though single readings can be large or run the other way.

experiment: qHTS Screen of the MIPE 4.0 Collection Against Ewings Sarcoma (RDES) (AID 1259252); details: RD-ES Ewing sarcoma viability, CellTiter-Glo, 48 h; series mostly up to 45.8 µM; viability (percent of control): at the top concentration; note: nearly all actives have a fitted effect of over 35% in size;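 for viability (percent of control): 100% = DMSO-treated cells and 0% = medium-only wells without cells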
In short: (§1)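 Dose series incubated 48 h with cells in RPMI plus 5% FBS, glutamine and penicillin/streptomycin; cell viability then quantified via CellTiter-Glo.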
Potency is the fitted concentration of half-maximal effect.

SMILES | Potency | viability (percent of control)
CS(=O)(=O)N1CCc2c(-c3cnc(N)nc3)nc(N3CCOCC3)nc21 | 105 nM (active) | 
O=C(O)c1ccc(Nc2ncc3c(n2)-c2ccc(Cl)cc2C(c2c(F)cccc2F)=NC3)cc1 | 1050 nM (active) | 
Cc1ccc2nc(NCCN)c3ncc(C)n3c2c1 | 6620 nM (active) | 
O=C(O)C=Cc1ccc(Cn2ccnc2)cc1 |  | 119%
CC(=O)N1CCN(c2ccc(OCc3nn(C)c(C)c3-c3cccc4c(CCCOc5cccc6ccccc56)c(C(=O)O)n(Cc5cccnc5)c34)cc2)CC1 | 332 nM (active) | 
NC1=N[C@H]2[C@H](CS[C@H]2CCCCC(=O)O)N1 |  | 120% [at 23.2 µM]
OCc1ccccc1O[C@@H]1O[C@H](CO)[C@H](O)[C@H](O)[C@H]1O |  | 107%
OCCN1C[C@H](O)[C@@H](O)[C@H](O)[C@@H]1CO |  | 128%
COC(=O)[C@@H]1CC2=CC(=O)CC[C@]2(C)[C@@]23O[C@@H]2C[C@@]2(C)[C@H](CC[C@@]24CCC(=O)O4)[C@@H]13 |  | 128%
CN[C@H](CC(C)C)C(=O)N[C@H]1C(=O)N[C@@H](CC(N)=O)C(=O)N[C@@H]2C(=O)N[C@H]3C(=O)N[C@H](C(=O)N[C@H](C(=O)O)c4cc(O)cc(O)c4-c4cc3ccc4O)[C@H](O)c3ccc(c(Cl)c3)Oc3cc2cc(c3O[C@@H]2O[C@H](CO)[C@@H](O)[C@H](O)[C@@H]2O[C@H]2C[C@](C)(N)[C@H](O)[C@H](C)O2)Oc2ccc(cc2Cl)[C@H]1O |  | 117%
Cc1cn([C@@H]2O[C@H](CO)[C@@H](O)[C@H]2F)c(=O)[nH]c1=O |  | 102%
Cc1ccccc1C(=O)Nc1ccc(C(=O)N2CCCC(O)c3cc(Cl)ccc32)c(C)c1 (stereo unspecified) |  | 101%
CNC(=O)Nc1ccc(-c2nc(N3CC4CCC(C3)O4)c3cnn(C4CCC5(CC4)OCCO5)c3n2)cc1 | 46.9 nM (active) | 
CN[C@H]1[C@@H](O)[C@@H]2O[C@@H]3O[C@H](C)CC(=O)[C@]3(O)O[C@@H]2[C@@H](NC)[C@H]1O | 52.6 nM (active) | 
O=c1[nH]c(=O)n([C@H]2C[C@@H](O)[C@@H](CO)O2)cc1C=CBr |  | 116%
C=Cc1c(C)c2cc3nc(cc4[nH]c(cc5nc(cc1[nH]2)C(C)=C5CCC(=O)O)c(CCC(=O)OC)c4C)[C@@]1(C)C3=CC=C(C(=O)OC)[C@H]1C(=O)OC | 41.8 nM (active) | 
CC(C)(O)CC[C@@H](O)[C@](C)(O)[C@H]1CC[C@@]2(O)C3=CC(=O)[C@@H]4C[C@@H](O)[C@@H](O)C[C@]4(C)[C@@H]3CC[C@]12C |  | 108%
CCCCC(=O)O[C@]1(C(=O)CO)[C@@H](C)C[C@H]2[C@@H]3CCC4=CC(=O)C=C[C@]4(C)[C@@]3(F)[C@@H](O)C[C@@]21C |  | 114%
CC(=O)C1=C(O)C=C2Oc3c(C(C)=O)c(O)c(C)c(O)c3C2(C)C1=O (stereo unspecified) |  | 111%
C=CC(=O)N1CCc2ccc(-n3c(=O)ccc4cnc5ccc(-c6cnn(C)c6)cc5c43)cc21 | 6620 nM (active) | 
CC(Cc1ccc(O)c(O)c1)(NN)C(=O)O (stereo unspecified) |  | 115%
CCNC(=O)Nc1ccc(-c2nc3c(c(N4CCOC[C@H]4C)n2)CCN(C2COC2)C3)cc1 | 1050 nM (active) | 
CC1(C)O[C@@H]2C[C@H]3[C@@H]4CCC5=CC(=O)C=C[C@]5(C)[C@@H]4[C@@H](O)C[C@]3(C)[C@]2(C(=O)CO)O1 |  | 119%
O=C(Nc1ccc(Oc2ccnc3[nH]ccc23)c(F)c1)c1cccn(-c2ccc(F)cc2)c1=O |  | 106%
C[C@@H]1[C@H](C)CC[C@]2(C(=O)O)CC[C@]3(C)C(=CC[C@@H]4[C@@]5(C)C[C@@H](O)[C@H](O)[C@@](C)(CO)[C@H]5CC[C@]43C)[C@@H]12 |  | 122%
CCCCCCCCCCCCc1ccc(S(=O)(=O)Nc2nncs2)cc1 |  | 113%
CON=C(C(=O)N[C@@H]1C(=O)N2C(C(=O)O)=C(CSC(=O)c3ccco3)CS[C@H]12)c1csc(N)n1 |  | 125%

experiment: qHTS Screen of the MIPE 4.0 Collection Against Ewings Sarcoma (TC71) (AID 1259253); details: TC71 Ewing sarcoma viability, CellTiter-Glo, 48 h; series mostly up to 45.8 µM; viability (% of DMSO): at the top concentration; note: nearly all actives have a fitted effect of over 40% in size;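 for viability (% of DMSO): 100% = DMSO-treated cells and 0% = medium-only wells without cells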
In short: as §1

SMILES | viability (% of DMSO) | Potency
CON=C(C(=O)N[C@@H]1C(=O)N2C(C(=O)O)=C(Cn3ccc(=N)n3CCO)CS[C@H]12)c1csc(N)n1 | 116% | 
CCc1cc(C(C)=NOCc2ccc(C3CCCCC3)c(C(F)(F)F)c2)ccc1CN1CC(C(=O)O)C1 | 126% | 
COc1ccc([C@@H]2CNC(=O)C2)cc1OC1CCCC1 |  | 2350 nM (active)
N#CC(=Cc1ccc(O)c(O)c1)C(=O)NCc1ccccc1 |  | 23500 nM (active)
CC(=O)O[C@]1(C(C)=O)CC[C@H]2[C@@H]3C=C(C)C4=CC(=O)CC[C@]4(C)[C@@H]3CC[C@@]21C |  | 4180 nM (active)
C=CC[C@@H]1C=C(C)C[C@H](C)C[C@H](OC)[C@H]2O[C@@](O)(C(=O)C(=O)N3CCCC[C@H]3C(=O)O[C@H](C(C)=C[C@@H]3CC[C@H](O)[C@H](OC)C3)[C@@H](C)[C@@H](O)CC1=O)[C@@H](C)C[C@@H]2OC |  | 1870 nM (active)
N#CC(=C(N)Sc1ccc(N)cc1)c1ccccc1C(F)(F)F |  | 10500 nM (active)
COc1cc(C)c(Sc2cnc(NC(=O)c3ccc(CNC(C)C(C)(C)C)cc3)s2)cc1C(=O)N1CCN(C(C)=O)CC1 (stereo unspecified) |  | 14800 nM (active)
COc1ccc(Nc2cc(-c3cnc(N)nc3)nc(N3CCOCC3)n2)cn1 |  | 14800 nM (active)
C[N+]1(C)[C@@H]2C[C@@H](OC(=O)C(O)(c3cccs3)c3cccs3)C[C@H]1[C@@H]1O[C@@H]12 | 124% | 
CC(=O)N[C@H]1[C@@H]([C@H](O)[C@H](O)CO)OC(C(=O)O)=C[C@@H]1N=C(N)N | 120% | 
C=C1C[C@@]2(O)O[C@@]3(C[C@H]2C(C)C)[C@H](C)CC[C@H]13 | 117% | 
CS(=O)(=O)N1CCc2c(-c3cnc(N)nc3)nc(N3CCOCC3)nc21 |  | 590 nM (active)
O=C(O)c1ccc(Nc2ncc3c(n2)-c2ccc(Cl)cc2C(c2c(F)cccc2F)=NC3)cc1 |  | 833 nM (active)
Cc1ccc2nc(NCCN)c3ncc(C)n3c2c1 |  | 4180 nM (active)
O=C(O)C=Cc1ccc(Cn2ccnc2)cc1 | 121% | 
CC(=O)N1CCN(c2ccc(OCc3nn(C)c(C)c3-c3cccc4c(CCCOc5cccc6ccccc56)c(C(=O)O)n(Cc5cccnc5)c34)cc2)CC1 |  | 1180 nM (active)
NC1=N[C@H]2[C@H](CS[C@H]2CCCCC(=O)O)N1 | 135% [at 23.2 µM] | 
OCc1ccccc1O[C@@H]1O[C@H](CO)[C@H](O)[C@H](O)[C@H]1O | 113% | 
OCCN1C[C@H](O)[C@@H](O)[C@H](O)[C@@H]1CO | 130% | 

SMILES | viability (% of DMSO) | Potency
COC(=O)[C@@H]1CC2=CC(=O)CC[C@]2(C)[C@@]23O[C@@H]2C[C@@]2(C)[C@H](CC[C@@]24CCC(=O)O4)[C@@H]13 | 111% | 
CN[C@H](CC(C)C)C(=O)N[C@H]1C(=O)N[C@@H](CC(N)=O)C(=O)N[C@@H]2C(=O)N[C@H]3C(=O)N[C@H](C(=O)N[C@H](C(=O)O)c4cc(O)cc(O)c4-c4cc3ccc4O)[C@H](O)c3ccc(c(Cl)c3)Oc3cc2cc(c3O[C@@H]2O[C@H](CO)[C@@H](O)[C@H](O)[C@@H]2O[C@H]2C[C@](C)(N)[C@H](O)[C@H](C)O2)Oc2ccc(cc2Cl)[C@H]1O | 131% | 
Cc1cn([C@@H]2O[C@H](CO)[C@@H](O)[C@H]2F)c(=O)[nH]c1=O | 114% | 
Cc1ccccc1C(=O)Nc1ccc(C(=O)N2CCCC(O)c3cc(Cl)ccc32)c(C)c1 (stereo unspecified) | 96.6% | 
CNC(=O)Nc1ccc(-c2nc(N3CC4CCC(C3)O4)c3cnn(C4CCC5(CC4)OCCO5)c3n2)cc1 |  | 13.2 nM (active)
CN[C@H]1[C@@H](O)[C@@H]2O[C@@H]3O[C@H](C)CC(=O)[C@]3(O)O[C@@H]2[C@@H](NC)[C@H]1O |  | 1320 nM (active)
O=c1[nH]c(=O)n([C@H]2C[C@@H](O)[C@@H](CO)O2)cc1C=CBr | 119% | 
C=Cc1c(C)c2cc3nc(cc4[nH]c(cc5nc(cc1[nH]2)C(C)=C5CCC(=O)O)c(CCC(=O)OC)c4C)[C@@]1(C)C3=CC=C(C(=O)OC)[C@H]1C(=O)OC |  | 83.3 nM (active)
CC(C)(O)CC[C@@H](O)[C@](C)(O)[C@H]1CC[C@@]2(O)C3=CC(=O)[C@@H]4C[C@@H](O)[C@@H](O)C[C@]4(C)[C@@H]3CC[C@]12C | 111% | 
CCCCC(=O)O[C@]1(C(=O)CO)[C@@H](C)C[C@H]2[C@@H]3CCC4=CC(=O)C=C[C@]4(C)[C@@]3(F)[C@@H](O)C[C@@]21C | 112% | 
CC(=O)C1=C(O)C=C2Oc3c(C(C)=O)c(O)c(C)c(O)c3C2(C)C1=O (stereo unspecified) | 127% | 
C=CC(=O)N1CCc2ccc(-n3c(=O)ccc4cnc5ccc(-c6cnn(C)c6)cc5c43)cc21 |  | 3320 nM (active)
CC(Cc1ccc(O)c(O)c1)(NN)C(=O)O (stereo unspecified) | 105% | 
CCNC(=O)Nc1ccc(-c2nc3c(c(N4CCOC[C@H]4C)n2)CCN(C2COC2)C3)cc1 |  | 935 nM (active)
CC1(C)O[C@@H]2C[C@H]3[C@@H]4CCC5=CC(=O)C=C[C@]5(C)[C@@H]4[C@@H](O)C[C@]3(C)[C@]2(C(=O)CO)O1 | 113% | 
O=C(Nc1ccc(Oc2ccnc3[nH]ccc23)c(F)c1)c1cccn(-c2ccc(F)cc2)c1=O | 124% | 
C[C@@H]1[C@H](C)CC[C@]2(C(=O)O)CC[C@]3(C)C(=CC[C@@H]4[C@@]5(C)C[C@@H](O)[C@H](O)[C@@](C)(CO)[C@H]5CC[C@]43C)[C@@H]12 | 128% | 
CCCCCCCCCCCCc1ccc(S(=O)(=O)Nc2nncs2)cc1 | 114% | 
CON=C(C(=O)N[C@@H]1C(=O)N2C(C(=O)O)=C(CSC(=O)c3ccco3)CS[C@H]12)c1csc(N)n1 | 141% | 
